In PubChem BioAssay AID463173 (ICCB-Longwood Screening Facility, Harvard Medical School, 2010):
Screen size: about 52,000 compounds; about 4,300 (8.3%) were called active. This excerpt belongs to a sample that is enriched for actives. Values without a mark were called inactive. Rule as the data show it: active = survival mostly below about 52% (no sharp cut-off); inactive = mostly above about 56%.

Test system: DeltatarO mutant
Assay: S. aureus survival, RN4220 and DeltatarO strains – OD600, teichoic acid synthesis inhibitors, primary screen (AID 463173)
Details: S. aureus RN4220 wild type/DeltatarO growth, OD600, 18 h, active compounds read low, screened at 18.75 µg/mL (by protocol)

In order of rising survival:
1. COC(=O)Cc1c(C)c2cc3c(c(C)c2oc1=O)OCN(CCc1ccc(F)cc1)C3  44%
2. COc1ccc(CNCCSc2nnnn2-c2ccccc2)c(OC)c1  49%
3. CCc1cc(=O)oc2c(C)c3c(cc12)CN(CCc1ccccc1OC)CO3  51%
4. Cc1ccc(NC(=O)Cn2c(CCC(=O)O)ccc2-c2ccc(Cl)cc2)cc1  53%
5. CCCCCCNC(=O)CCc1c(C)nc2nc(-c3cc(OC)cc(OC)c3)nn2c1C  57%
6. Cc1cccc(NC(=O)Cn2cc(C(=O)C3CCCCC3)c3ccccc32)c1C  63%
7. O=C(NCc1ccco1)C(c1cccs1)N(C(=O)C1COc2ccccc2O1)c1cccc(O)c1 (stereo not drawn)  63%
8. CCc1ccc(NC(=O)C(=O)NCC(c2cccnc2)N2CCc3ccccc3C2)cc1 (stereo not drawn)  64%
9. O=C(Nc1nc2nc(-c3ccccc3)cc(=O)n2[nH]1)c1ccc(Cl)cc1  65%
10. Cc1ccc(Cn2c(=N)n(CC(=O)c3ccccc3)c3ccccc32)cc1  65%
11. CCOC(=O)c1sc2ncn(CC(=O)Nc3ccc(C)cc3Br)c(=O)c2c1C  66%
12. CC(=O)Nc1ccc(Nc2ncnc3c2c(-c2ccccc2)cn3-c2ccc(C)c(Cl)c2)cc1  68%
13. O=C(NCc1ccccc1)c1c2c(nc3ccccc13)C(=O)N(C1CCCCC1)C2  69%
14. CC1CCN(S(=O)(=O)c2ccc3c(c2)CCN3C(=O)Nc2ccc(Br)cc2)CC1  69%
15. Cn1ccc2cc(S(=O)(=O)N3CCN(C(=O)Nc4ccc(F)cc4F)CC3)ccc21  70%
16. CCc1cc(=O)oc2c(C)c3c(cc12)CN(CCc1ccccc1)CO3  71%
17. COc1ccc(Cl)cc1NC(=O)Cn1nc(C(F)(F)F)c2c1CCC2  72%
18. Cc1ccccc1-c1ncnn1-c1sc2c(c1C#N)CCCCC2  72%
19. COc1cccc(CNC(=O)c2cc3c(=O)oc4ccc(C)cc4c3s2)c1  73%
20. CCc1ccccc1NC(=O)Cn1nc(C(F)(F)F)c2c1CCC2  75%
21. CCCNC(=O)c1c2c(nc3ccccc13)C(=O)N(C1CCCCC1)C2  75%
22. Cc1ccc(CNC(=O)c2nc(SCc3ccccc3C)ncc2Cl)cc1  76%
23. Cc1ccccc1CNC(=O)Cn1c(=O)c2cccn2c2cccnc21  76%
24. CCc1ccccc1NC(=O)Cn1nc(C(F)(F)F)c2c1CCCC2  77%
25. Cc1nnc2c3ccccc3nc(N3CCN(c4ccccc4)CC3)n12  77%
26. O=C(Cn1nnc(-c2cccc(C(F)(F)F)c2)n1)NCc1ccc(F)cc1  77%
27. Cc1ccc(C(C(=O)NC2CCCCC2)N(C(=O)C2COc3ccccc3O2)c2ccc3c(c2)OCO3)o1 (stereo not drawn)  77%
28. CCc1ccc(-c2nc(CN3CCC(C(=O)NCCc4ccc(Cl)cc4)CC3)c(C)o2)cc1  77%
29. Cc1cccc(C(=O)N2CCc3cc(CNC(=O)CSc4ccccc4)ccc32)c1  77%
30. Cc1c(C)c2cc3c(c(C)c2oc1=O)OCN(CCc1ccccc1)C3  77%
31. CNc1oc(-c2ccc(COc3ccc(C)cc3)o2)nc1C#N  77%
32. COc1cc(NC(=O)Cn2nc(C(F)(F)F)c3c2CCCC3)c(OC)cc1Cl  78%
33. Cc1ccc(C(=O)Nc2ccccc2C(=O)OCc2cc(=O)n3nc(C(C)C)sc3n2)cc1  78%
34. Cc1nn2c(-c3ccccc3)cc(-c3ccccc3)nc2c1-c1ccc(Cl)cc1  78%
35. CCN(C(=O)c1cc2c(=O)oc3ccc(C)cc3c2s1)c1cc(OC)ccc1OC  78%
36. COc1ccc(C2CC(=O)c3cnc4c(-c5ccc(F)cc5)c(C)nn4c3C2)cc1OC (stereo not drawn)  80%
37. N#Cc1c(/N=C/N2CCCCC2)sc2c1CCCC2  80%
38. Cc1cc(=O)n(Cc2c(F)cccc2Cl)c2c1c(C)nn2C  81%
39. COc1cc(C2CC(=O)c3c([nH]c(C(=O)OCC4CCCCC4)c3C)C2)cc(OC)c1OC (stereo not drawn)  82%
40. COc1ccc(CNC(=O)c2c3c(nc4ccccc24)C(=O)N(C2CCCCC2)C3)cc1  83%
41. COc1ccc(Cl)cc1NC(=O)[C@H]1O[C@@H]2OC(C)(C)O[C@@H]2[C@H]2OC(C)(C)O[C@H]21  83%
42. N=c1n(CCN2CCCCC2)c2ccccc2n1CC(O)c1ccc2c(c1)OCO2 (stereo not drawn)  83%
43. CCNc1nc(Oc2ccc(=O)n(-c3ccccc3)n2)nc(N(C)C)n1  84%
44. Nc1nc2nc(-c3ccccc3)cc(=O)n2[nH]1  84%
45. CCc1ccc(OCC(=O)Nc2c(C(=O)c3ccc(Br)cc3)oc3ccccc23)cc1  85%
46. COc1cccc(-c2ncnn2-c2sc3c(c2C#N)CCCCC3)c1OC  86%
47. Cc1ccccc1CNC(=O)C(=O)NCC(c1ccc2c(c1)OCO2)N1CCOCC1 (stereo not drawn)  87%
48. N#Cc1c(NC(=O)c2cccs2)sc2c1CCCCC2  87%
49. Cc1ccc(CNC(=O)c2c3c(nc4ccccc24)C(=O)N(C2CCCCC2)C3)cc1  91%
50. CCc1ccc2nc(N(Cc3cccnc3)C(C)=O)sc2c1  91%
51. COc1ccc2oc(=O)c(-c3nc(-c4ccc(C)c(C)c4)cs3)cc2c1  91%
52. CCOc1ccccc1N(C)C(=O)c1c2c(nc3ccccc13)C(=O)N(C1CCCCC1)C2  92%
53. Cc1oc(-c2ccccc2)nc1Cn1c(=O)cc(-c2ccccc2)c2c(C)nn(C)c21  92%
54. COc1ccc(OC)c(CNC(=O)c2c3c(nc4ccccc24)C(=O)N(C2CCCCC2)C3)c1  93%
55. CCCn1c(CCC(=O)Nc2ccc(OCC)cc2)nc2cccnc21  93%
56. CC(C)c1nn2c(=O)cc(COC(=O)C3CCCCC3)nc2s1  94%
57. FC(F)(F)c1nnc2c3ccccc3c(Cl)nn12  95%
58. Cc1cccc(-c2cc3nc(-c4ccccc4)cc(=O)n3[nH]2)c1  97%
59. COc1ccccc1CNC(=O)c1c2c(nc3ccccc13)C(=O)N(C1CCCCC1)C2  99%
60. O=C(CCCCn1c(=O)c2ccccc2n(CC(=O)Nc2ccc(F)cc2F)c1=O)NCc1ccccc1Cl  100%
61. CC(C)CCNC(=O)c1c2c(nc3ccccc13)C(=O)N(C1CCCCC1)C2  101%
62. C/C(=N\N=C1/NC(=O)C(CC(=O)O)S1)c1ccc(C)o1 (stereo not drawn)  101%
63. O=C(NCc1ccc(F)cc1)c1c2c(nc3ccccc13)C(=O)N(C1CCCCC1)C2  102%
64. CCn1c(SCC(N)=O)nc2ccccc2c1=O  102%
65. CSc1cccc(NC(=O)Nc2ccccc2OCc2cc(=O)n3cc(C)ccc3n2)c1  102%
66. CC(NC(=O)Nc1ccccc1C(F)(F)F)c1c(-n2cccc2)sc2c1CCCC2 (stereo not drawn)  104%
67. O=C(CSCc1nc2cccnc2n1C1CCCCC1)NCc1cccc(Br)c1  105%
68. COc1ccc(C2C3C(=O)N(c4ccccc4)C(=O)C3ON2c2ccccc2)cc1 (stereo not drawn)  106%
69. Cc1ccc(-c2nc(Cn3c(=O)cc(-c4ccccc4)c4c(C)nn(C)c43)c(C)o2)cc1  108%
70. Cc1nn(C)c2c1c(-c1ccccc1)cc(=O)n2Cc1ccccc1F  109%
71. O=C(CCS(=O)(=O)c1cccc2nonc12)Nc1ccc(F)cc1F  124%
72. CCOc1ccc(C(=O)c2cn(CC(=O)Nc3ccc(F)c(F)c3)c3cc4c(cc3c2=O)OCCO4)cc1  130%
73. COc1ccccc1-c1cc(C(=O)Nc2sc3c(c2C#N)CCCC3)no1  130%
74. O=C(NCc1cccc(Cl)c1)c1c2c(nc3ccccc13)C(=O)N(C1CCCCC1)C2  144%

With COC(=O)c1ccccc1NC(=O)Cn1nc(C(F)(F)F)c2c1CCCC2 the survival was 5% (active).
For COc1ccc(Cl)cc1NC(=O)Cn1nc(C(F)(F)F)c2c1CCCC2, the survival was 35% (active).
With FC(F)(F)c1nnc2c3ccccc3nc(-c3ccccc3)n12 the survival was 29% (active).
With CC(C)OCCCNC(=O)c1c2c(nc3ccccc13)C(=O)N(C1CCCCC1)C2 the survival was 25% (active).
For COc1cccc(CNC(=O)c2c3c(nc4ccccc24)C(=O)N(C2CCCCC2)C3)c1, the survival was 46% (active).
For CCc1ccc(CNC(=O)c2c3c(nc4ccccc24)C(=O)N(C2CCCCC2)C3)cc1, the survival was 37% (active).
For CN(C(=O)c1c2c(nc3ccccc13)C(=O)N(C1CCCCC1)C2)c1ccc(F)cc1, the survival was 0% (active).
For COc1ccc(CNC(=O)c2c3c(nc4ccccc24)C(=O)N(C2CCCCC2)C3)c(OC)c1, the survival was 32% (active).
In the case of Cc1[nH]n2c(=O)cc(-c3ccccc3Cl)nc2c1-c1ccccc1, the survival is reported as -3% (active).
Cc1[nH]n2c(=O)cc(-c3ccc(Cl)cc3)nc2c1-c1ccccc1 was tested, and the survival was 3% (active).
With CC(C)(C)c1ccc(Cn2c(=N)n(CC(O)c3ccco3)c3ccccc32)cc1 (stereo not drawn) the survival was 5% (active).
In the case of Cc1ccc(C(C(=O)NCc2ccccc2)N(C(=O)C2COc3ccccc3O2)c2cccc(O)c2)o1 (stereo not drawn), the survival is reported as 45% (active).
For Cc1cccc(-c2nc(Cn3c(=O)cc(-c4ccccc4)c4c(C)nn(C)c43)c(C)o2)c1, the survival was -5% (active).
In the case of Cc1nn(C)c2c1c(-c1ccccc1)cc(=O)n2Cc1c(F)cccc1Cl, the survival is reported as -5% (active).
In the case of Cc1c(C)c2cc3c(c(C)c2oc1=O)OCN(CCc1ccc(F)cc1)C3, the survival is reported as 41% (active).
In the case of CCCc1cc(=O)oc2c(C)c3c(cc12)CN(CCc1ccc(Cl)cc1)CO3, the survival is reported as 39% (active).
With COc1ccccc1-c1ncnn1-c1sc2c(c1C#N)CCCCC2 the survival was -2% (active).
With N#Cc1c(-n2ncnc2-c2ccccc2C(F)(F)F)sc2c1CCCCC2 the survival was 6% (active).
For N#Cc1c(-n2ncnc2-c2ccccc2Cl)sc2c1CCCCC2, the survival was 26% (active).
